# Data from PubChem BioAssay (NCATS).
# Results filed as inconclusive are left out. Calls of active or inactive are those of the source. Calls follow the shape of the dose curve; as a rule, active = well fitted inhibition curve with a large enough effect; inconclusive = small, poorly fitted or top-dose-only effect; inactive = no such curve, though single readings can be large or run the other way.
# Target: Retinaldehyde dehydrogenase 3 (Homo sapiens) (UniProt P47895)
# Assay: qHTS for Inhibitors of the Aldehyde Dehydrogenase Family (ALDH1A3) Primary screen (AID 2061315);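 as to activity change, negative = inhibition: plate controls were DMSO vehicle for no effect and reference inhibitor for full effect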
# Conditions: ALDH inhibition qHTS; series mostly up to 56 µM; activity change, negative = inhibition: at the top concentration
# Potency is read from the fitted curve at half-maximal effect.
SMILES,"activity change, negative = inhibition",Potency
N[C@@]1(C(=O)O)CC[C@H]2[C@H](C(=O)O)[C@H]21,-0.961% (inactive),–
NC(=O)[C@H]1CCS[C@@H]2C[C@]3(CCCN3C(=O)Cc3ccc(NC(=O)COc4ccc(Cl)cc4Cl)cc3)C(=O)N12,8.95% (inactive),–
C=C1C(=O)O[C@H]2C[C@@H](C)[C@@H]3CCC(=O)[C@@]3(C)C[C@H]12,-16.8% (inactive),–
O=C(O)c1cccc(-c2noc(-c3ccccc3F)n2)c1,–,0.316 µM (active)
CC(O)(C#Cc1ccc2c(c1)N(c1nc(N)ncc1Cl)CC2)c1nccs1 (stereo not given),-12.3% (inactive),–
CCOC(=O)[C@H](CCc1ccccc1)N[C@@H](C)C(=O)N1C(=O)N(C)C[C@H]1C(=O)O,-21.2% (inactive),–
O=C(CCN1CCN(C(=O)OCc2cc(Cl)cc(Cl)c2)CC1)c1ccc2[nH]c(=O)oc2c1,-19.5% (inactive),–
CCC(=O)c1cc(-c2ccc(Cl)cc2)n(-c2ccc(S(N)(=O)=O)cc2)c1C,13.4% (inactive),–
OC[C@H]1O[C@@H](n2cnc3c2NC=NC[C@H]3O)C[C@@H]1O,9.19% (inactive),–
CCC(C)C(N)C(=O)NCCN1CCOCC1 (stereo not given),-4.18% (inactive),–
CC(C)(CC(=O)N1CCCC1)NCC(=O)N1C[C@@H](F)C[C@H]1C#N,-9.97% (inactive),–
O=C(CCl)Nc1cccc(NC2=NS(=O)(=O)c3ccccc32)c1,-0.963% (inactive),–
O=C(Nc1cc(C(F)(F)F)cc(C(F)(F)F)c1)c1cnc(Cl)nc1C(F)(F)F,-10.1% (inactive),–
Fc1ccc(-c2nc(C3CCNCC3)sc2-c2ccnc(NC3CC3)n2)cc1,-12.5% (inactive),–
O=C(O)c1n[nH]c2c1C[C@H]1C[C@@H]21,-13.2% (inactive),–
N#Cc1ccc(O[C@@H]2c3ccccc3C[C@H]2N2CCC[C@@H](N)C2)c(Cl)c1,-8.49% (inactive),–
O=c1cc(CN2CCOCC2)occ1OCCCCCSc1ccnc2cc(C(F)(F)F)ccc12,–,inactive
CC1(C)C[C@H]2C=C(C=O)[C@]3(C(=O)O)C[C@]3(C)[C@H]2C1,-2.45% (inactive),–
COc1ccc(CC2NCCc3c2[nH]c2ccc(C)cc32)cc1OC (stereo not given),-10.4% (inactive),–

# Target: Aldehyde dehydrogenase 1A1 (Homo sapiens) (UniProt P00352)
# Assay: qHTS for Inhibitors of the Aldehyde Dehydrogenase Family (ALDH1A1) Confirmatory screens (AID 2061316); also: nearly all actives have a fitted effect of over 65% in size; as to activity change, negative = inhibition: % is scaled to controls: 0 for no effect and ±100 for the full control effect
# Conditions: ALDH inhibition qHTS; series mostly up to 47.3 µM; activity change, negative = inhibition: at the top concentration
SMILES,Potency,"activity change, negative = inhibition",outcome
Cc1ccc(S(=O)(=O)c2ccc([N+](=O)[O-])o2)cc1,0.504 µM (active),–,–
Clc1cccc(COc2cncc(N3CCNCC3)n2)c1,–,-0.0164% (inactive),–
CCNC(=O)OC1CCN(c2nncc3cc(OC)c(OC)cc23)CC1,–,1.95% (inactive),–
N[C@H]1Cc2ccccc2N(O)C1=O,–,-13.6% (inactive),–
N#Cc1ccc(C(=O)N2CCC3(CC2)N=C(N)c2c(F)ccc(F)c2N3)cn1,–,-17.8% (inactive),–
Cc1onc(-c2c(Cl)cccc2Cl)c1C(=O)N[C@@H]1C(=O)N2[C@@H]1SC(C)(C)[C@@H]2C(=O)O,–,–,inactive
Oc1ccc(CC2NCCc3cc(O)c(O)cc32)cc1 (stereo not given),–,1.64% (inactive),–
CCN(CC)CCOCCOC(=O)C(CC)(CC)c1ccccc1,–,–,inactive
O=c1[nH]c2cccc(N3CCN(Cc4ccc(-c5ccccc5)cc4)CC3)c2o1,–,-16.4% (inactive),–
N#Cc1ccc(-c2cnc3[nH]cc(NC(=O)c4cccnc4)c3c2)cc1,12.7 µM (active),–,–
O=C1C[C@@H](c2ccc(O)cc2)Oc2cc(O)ccc21,–,2.48% (inactive),–
NC(N)=NCCC[C@H](NC(=O)c1sccc1NS(=O)(=O)c1cccc2nsnc12)C(=O)O,–,-11.8% (inactive),–
Cc1cn(C[C@H](N)C(=O)O)c(=O)n(Cc2ccsc2C(=O)O)c1=O,–,–,inactive
C[S+](CC[C@H](N)C(=O)[O-])C[C@H]1O[C@@H](n2cnc3c(N)ncnc32)[C@H](O)[C@@H]1O (stereo not given in full),–,-10.5% (inactive),–
COc1cccc(OC)c1C(=O)N[C@@H]1C(=O)N2[C@@H]1SC(C)(C)[C@@H]2C(=O)O,–,–,inactive
N[C@@]1(C(=O)O)CC[C@H]2[C@H](C(=O)O)[C@H]21,–,-3.48% (inactive),–

SMILES,Potency,"activity change, negative = inhibition",outcome
NC(=O)[C@H]1CCS[C@@H]2C[C@]3(CCCN3C(=O)Cc3ccc(NC(=O)COc4ccc(Cl)cc4Cl)cc3)C(=O)N12,–,-13.9% (inactive),–
C=C1C(=O)O[C@H]2C[C@@H](C)[C@@H]3CCC(=O)[C@@]3(C)C[C@H]12,–,3.24% (inactive),–
CCOC(=O)[C@H](CCc1ccccc1)N[C@@H](C)C(=O)N1C(=O)N(C)C[C@H]1C(=O)O,–,-2.87% (inactive),–
O=C(CCN1CCN(C(=O)OCc2cc(Cl)cc(Cl)c2)CC1)c1ccc2[nH]c(=O)oc2c1,0.252 µM (active),–,–
C=C1CC[C@@H]2[C@](C)(CO)[C@H](O)CC[C@@]2(C)[C@@H]1CC(=O)C1=CCOC1=O,–,-17.9% [at 25.5 µM] (inactive),–
CCC(=O)c1cc(-c2ccc(Cl)cc2)n(-c2ccc(S(N)(=O)=O)cc2)c1C,–,–,inactive
OC[C@H]1O[C@@H](n2cnc3c2NC=NC[C@H]3O)C[C@@H]1O,–,-0.381% (inactive),–
CCC(C)C(N)C(=O)NCCN1CCOCC1 (stereo not given),–,-10.9% (inactive),–
CC(C)(CC(=O)N1CCCC1)NCC(=O)N1C[C@@H](F)C[C@H]1C#N,–,3.81% (inactive),–
O=C(CCl)Nc1cccc(NC2=NS(=O)(=O)c3ccccc32)c1,12.7 µM (active),–,–
O=C(Nc1cc(C(F)(F)F)cc(C(F)(F)F)c1)c1cnc(Cl)nc1C(F)(F)F,–,-19% (inactive),–
Fc1ccc(-c2nc(C3CCNCC3)sc2-c2ccnc(NC3CC3)n2)cc1,–,–,inactive
O=C(O)c1n[nH]c2c1C[C@H]1C[C@@H]21,–,-9.08% (inactive),–
CC1(C)C[C@H]2C=C(C=O)[C@]3(C(=O)O)C[C@]3(C)[C@H]2C1,–,-19.1% (inactive),–
COc1ccc(CC2NCCc3c2[nH]c2ccc(C)cc32)cc1OC (stereo not given),–,-17.8% (inactive),–
